Reference: PubChem BioAssay (NCATS)
The source made the active and inactive calls. Unless noted, the call rests on the fitted dose curve; in most records, active means well fitted curve in the direction sought with a large enough effect; inconclusive means small, poorly fitted or top-dose-only effect, or another doubt; inactive means no such curve, though single readings can be large; an effect the other way counts as inactive or inconclusive.

The compounds below were run against Glucocorticoid receptor (Homo sapiens) (UniProt P04150) (assay: GR-GFP Redistribution (AID 450;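 active means compounds whose dose series gives a full or clear partial fitted curve of increased nuclear translocation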; further: potency means the concentration at half of the fitted maximal effect)). Details: U2OS GR-GFP nuclear translocation, laser cytometry, 2 h.
Chain of Glucocorticoid receptor (Homo sapiens) (P04150 whole entry, looked up): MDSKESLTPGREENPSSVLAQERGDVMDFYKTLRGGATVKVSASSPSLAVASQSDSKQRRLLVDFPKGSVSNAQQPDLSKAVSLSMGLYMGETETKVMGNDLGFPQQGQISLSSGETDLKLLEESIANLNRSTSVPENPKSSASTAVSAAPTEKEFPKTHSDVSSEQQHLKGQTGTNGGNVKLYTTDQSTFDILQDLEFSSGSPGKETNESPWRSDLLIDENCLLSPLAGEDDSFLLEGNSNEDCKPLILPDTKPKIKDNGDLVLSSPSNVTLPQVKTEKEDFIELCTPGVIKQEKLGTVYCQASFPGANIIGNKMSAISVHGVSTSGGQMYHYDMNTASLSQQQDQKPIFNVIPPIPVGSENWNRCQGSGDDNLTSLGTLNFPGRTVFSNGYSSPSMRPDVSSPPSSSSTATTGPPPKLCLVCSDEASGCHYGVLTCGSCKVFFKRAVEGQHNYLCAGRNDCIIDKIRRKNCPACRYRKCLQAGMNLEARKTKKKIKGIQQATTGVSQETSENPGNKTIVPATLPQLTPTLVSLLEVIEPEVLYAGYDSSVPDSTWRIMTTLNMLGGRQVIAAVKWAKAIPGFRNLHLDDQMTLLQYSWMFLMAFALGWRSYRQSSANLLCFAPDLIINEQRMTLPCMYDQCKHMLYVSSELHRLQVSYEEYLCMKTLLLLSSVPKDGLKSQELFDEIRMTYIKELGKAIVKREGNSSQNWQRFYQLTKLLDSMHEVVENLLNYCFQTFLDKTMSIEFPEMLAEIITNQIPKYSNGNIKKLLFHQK

Potency, inactive:
CCOC(=O)c1c(C)[nH]c2ccc3c(c12)CN1CCc2cc(OC)ccc2[C@@H]1O3 > 46 µM
COc1ccc(/C=C\C(=O)Nc2ccccc2C(=O)O)cc1OC > 46 µM
O=S(=O)(c1cccc2cnccc12)N1CCNCC1 > 46 µM

These compounds were tested against Cytochrome P450 3A4 (Homo sapiens) (UniProt P08684) (assay: qHTS Assay for Activators of Cytochrome P450 3A4 (AID 885; further: nearly all actives have a fitted effect of over 65% in size)). Details: recombinant CYP3A4, Luciferin-PPXE luminescence, 60 min; series mostly up to 57.1 µM.
Summary of the method: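 Human CYP3A4 (20 nM) with Luciferin-PPXE at 25 uM (its KM) in 200 mM KPO4; 10 min compound preincubation, then NADPH regeneration and 60 min reaction at RT. Luciferin read by luminescence; normalized to 57 uM ketoconazole full inhibition.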

Chain of Cytochrome P450 3A4 (Homo sapiens) (P08684 whole entry, looked up): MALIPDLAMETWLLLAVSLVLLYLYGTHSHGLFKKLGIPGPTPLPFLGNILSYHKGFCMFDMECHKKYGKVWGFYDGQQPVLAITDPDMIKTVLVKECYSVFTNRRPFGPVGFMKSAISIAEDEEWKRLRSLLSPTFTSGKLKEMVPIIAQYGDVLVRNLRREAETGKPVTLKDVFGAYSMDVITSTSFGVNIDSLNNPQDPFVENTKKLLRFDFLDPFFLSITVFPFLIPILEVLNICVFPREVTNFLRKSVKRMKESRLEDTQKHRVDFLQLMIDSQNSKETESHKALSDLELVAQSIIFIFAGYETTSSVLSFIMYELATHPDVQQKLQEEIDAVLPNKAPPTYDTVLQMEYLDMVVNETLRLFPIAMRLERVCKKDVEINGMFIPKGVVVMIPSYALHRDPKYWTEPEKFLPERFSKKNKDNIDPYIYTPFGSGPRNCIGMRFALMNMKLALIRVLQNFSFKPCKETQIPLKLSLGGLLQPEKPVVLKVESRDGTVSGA

Potency, inactive:
CCOC(=O)c1c(C)[nH]c2ccc3c(c12)CN1CCc2cc(OC)ccc2[C@@H]1O3
COc1ccc(/C=C\C(=O)Nc2ccccc2C(=O)O)cc1OC
O=S(=O)(c1cccc2cnccc12)N1CCNCC1

These compounds were tested against DNA dC->dU-editing enzyme APOBEC-3G (Homo sapiens) (UniProt Q9HC16) (assay: qHTS for inhibitors of Vif-A3G interactions: Validation (AID 588379)). Details: Vif-A3G protein interaction assay; series mostly up to 46.1 µM.
Summary of the method: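 HeLa cells stably expressing Vif and A3G-eYFP, 700 cells/well, incubated overnight at 37 deg C, then exposed to compound overnight at 37 deg C. Inhibition of Vif-mediated degradation read as increased yellow fluorescence (Ex 488/Em 500-530) by laser-scanning cytometry.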

Chain of DNA dC->dU-editing enzyme APOBEC-3G (Homo sapiens) (Q9HC16 whole entry, looked up): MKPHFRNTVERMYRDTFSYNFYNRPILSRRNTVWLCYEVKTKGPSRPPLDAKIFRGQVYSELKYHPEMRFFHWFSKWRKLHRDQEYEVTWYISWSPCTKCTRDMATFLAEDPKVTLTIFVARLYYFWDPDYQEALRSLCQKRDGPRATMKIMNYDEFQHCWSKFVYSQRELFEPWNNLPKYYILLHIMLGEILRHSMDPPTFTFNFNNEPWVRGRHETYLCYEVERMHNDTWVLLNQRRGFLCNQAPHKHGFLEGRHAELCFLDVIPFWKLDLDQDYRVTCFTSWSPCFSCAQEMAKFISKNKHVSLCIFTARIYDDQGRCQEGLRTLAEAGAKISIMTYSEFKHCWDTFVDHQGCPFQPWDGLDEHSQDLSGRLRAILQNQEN

Potency, inactive:
CCOC(=O)c1c(C)[nH]c2ccc3c(c12)CN1CCc2cc(OC)ccc2[C@@H]1O3
COc1ccc(/C=C\C(=O)Nc2ccccc2C(=O)O)cc1OC
O=S(=O)(c1cccc2cnccc12)N1CCNCC1
